Source: PubChem BioAssay AID602252 (Broad Institute, 2012)
Hit rate of the full screen: of about 300,000 compounds, about 2,700 (0.9%) were called active. Only a selection was taken, and actives are over-represented in it overall. Unmarked numbers belong to inactive results.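 The calls were made as follows: active = mean inhibition of at least 30% with at least half of replicates also reaching 30%; inconclusive = no clear call, values can overlap the other calls; inactive = the rest.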

These compounds were tested against Golgi-associated PDZ and coiled-coil motif-containing protein (Homo sapiens) (UniProt Q9HD26) (assay: untagged CAL PDZ binding inhibitors, primary screen, biochemical, fluorescence polarization, HTS (AID 602252;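 also: 0% = DMSO neutral control and 100% = excess unlabeled competitor peptide PRC23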)). Details: purified CAL PDZ, TMR-peptide fluorescence polarization, 1 h; at 24.9 µM; stronger effect = higher value.
Compound `CCOC(=O)C(C)n1cnc2sc(C)c(C)c2c1=O` (centres undefined) has an inhibition of -4.48%. With `CCN(CC(=O)NCc1ccc(Cl)cc1)C(=O)CSc1ccccc1` the inhibition was 62.6% (active). For `CS(=O)(=O)N1CCc2cc(C(=O)Nc3ccccc3Br)ccc21`, the inhibition was -1.26%. In the case of `COc1ccc(C)cc1NC(=O)CSc1nnc(CC(=O)Nc2ccccc2F)n1C`, the inhibition is reported as -5.79%. With `COc1cccc(NC(=O)c2ccccc2N(Cc2ccccc2)S(C)(=O)=O)c1` the inhibition was 44.6% (active). In the case of `CCOc1nc(OCC)nc(-n2cc(-c3ccccc3)nn2)n1`, the inhibition is reported as 145% (active). Compound `Cc1ccc(C(=O)N2CCN(C(=O)N3CCOCC3)CC2)cc1` has an inhibition of -4.62%. `C=CC(=O)Nc1ccc(Nc2ccnc(Nc3ccc(N4CCN(C)CC4)cc3)n2)cc1` gave an inhibition of -0.863%. With `COc1ccc(NC(=O)NCc2ccc3c(c2)OCO3)c(OC)c1` the inhibition was -1.76%. `Cn1cnnc1Sc1ccc(CN2CCN(C3CCCC3)C(CCO)C2)o1` (centres undefined) gave an inhibition of 2.66%. For `CCc1nnc(NC(=O)c2cc(S(=O)(=O)N3CCCCC3)ccc2C)s1`, the inhibition was 77.7% (active). `CN1CCN(S(=O)(=O)c2ccc(N3CCN(c4ccccc4O)CC3)c([N+](=O)[O-])c2)CC1` was tested, and the inhibition was -6.2%. `Cc1cccc(C(=O)N[C@H](C(=O)NCc2cccs2)C(C)C)c1` was tested, and the inhibition was -0.924%. Work on `CN(Cc1ccccn1)Cc1nc(-c2ccc(Cl)cc2)no1` yielded an inhibition of -1.29%. Compound `COc1ccccc1-c1nc(C#N)c(N2CCC(C(N)=O)CC2)o1` has an inhibition of -2.05%. `O=C(CNC(=O)c1cc(S(=O)(=O)N2CCOCC2)ccc1N1CCCC1)Nc1ccc(F)c(F)c1` gave an inhibition of -2.42%. Compound `Cc1cc(-c2nnc(SCC(=O)Nc3ccc(S(N)(=O)=O)cc3)n2N)n[nH]1` has an inhibition of 2.84%. In the case of `CN1CCC(N(C)C(=O)c2ccc(Cl)c(S(=O)(=O)Nc3ccc(Cl)cc3)c2)CC1`, the inhibition is reported as 4.93%. `Fc1ccc2cnc(-c3ccccc3)cc2c1` gave an inhibition of -0.668%. For `Cc1c(NC(=O)Nc2ccccc2)cccc1[N+](=O)[O-]`, the inhibition was -0.291%. `CCc1cccc(C)c1NC(=O)COC(=O)Cc1ccsc1` was tested, and the inhibition was 5.55%. In the case of `Cn1c(CCN2CCCCCC2)nc2cc(NC(=O)Nc3ccccc3)ccc21`, the inhibition is reported as 49.1% (active). With `O=C(Cn1c(-c2cncs2)nc2ccccc21)NC1CCCC1` the inhibition was 41.1% (active). For `CCO[C@H]1OC(C(=O)N2CCOCC2)=C[C@@H](c2ccc3c(c2)OCO3)[C@@H]1CCCO`, the inhibition was 31.2% (active). For `COc1ccc(-c2nc3cc(C)ccn3c2NC2CCCCC2)cc1SC1CCCCC1`, the inhibition was -0.092%. Work on `COCCN(C(=O)C(C)N1C(=O)c2ccccc2C1=O)c1c(N)n(CC(C)C)c(=O)[nH]c1=O` (centres undefined) yielded an inhibition of -19.9%. In the case of `N=c1c2c(-c3ccccc3)c(-c3ccccc3)oc2ncn1Cc1ccco1`, the inhibition is reported as 4.45%. `Cc1ccc(C(=O)Nc2ccccc2-c2ccccc2)cc1S(=O)(=O)Nc1ccccc1` showed an inhibition of -1.73%. For `CCOC(=O)N(Cc1ccccc1)C1CC1`, the inhibition was -3.68%. For `COc1cc(C(=O)OCc2cc(=O)n3ccsc3n2)ccc1OC(C)C`, the inhibition was -4.78%. For `Cc1cc(C)cc(C(=O)NCC(=O)OCC(=O)N2CCCCC2)c1`, the inhibition was -4.99%. `COc1cccc(CN(C)CC(=O)Nc2ccccc2C(=O)Nc2ccccc2)c1` was tested, and the inhibition was -7.24%. Work on `COc1ccc(C)cc1NC(=O)CN1c2cccc3cccc(c23)S1(=O)=O` yielded an inhibition of -0.836%. `CCC(=O)Nc1ccc2c(c1)nc(CCN1CCN(c3ccccn3)CC1)n2C` was tested, and the inhibition was -15.1%. Compound `O=C(CN1CCN(c2ccccn2)CC1)NC1CCCCC1` has an inhibition of 11.4%. `O=C(C[C@H]1C/C=C\C[C@@H](NC(=O)OCC2c3ccccc3-c3ccccc32)C(=O)O[C@@H](c2ccccc2)CNC1=O)N[C@H](CO)Cc1ccccc1` was tested, and the inhibition was 3.89%. With `CCc1ccccc1NC(=O)c1ccc2c(c1)CCN2S(C)(=O)=O` the inhibition was 40% (active). Work on `CC(C)(C)S(=O)(=O)N1Cc2cc(CO)cc(CCO)c2[C@H]1CCO` yielded an inhibition of -1.94%. With `Cc1ccc(C(=O)Nc2ncccc2C)cc1S(=O)(=O)N1CCOCC1` the inhibition was -3.36%. For `Cc1nc(N)[nH]c(=O)c1Oc1cccc(C(F)(F)F)c1`, the inhibition was 71.1% (active). Compound `O=Cc1ccc(Oc2cccc(C(F)(F)F)c2)nc1` has an inhibition of 2.04%. `COC(=O)[C@]1(Cc2ccccc2)N[C@H](CN(C)S(=O)(=O)c2ccc(OC(F)(F)F)cc2)[C@@H]2C(=O)N(C)C(=O)[C@@H]21` showed an inhibition of -4.26%. `O=C(Nc1nnc(COc2ccccc2)s1)Nc1ccccc1F` showed an inhibition of 1.97%. With `COc1cc(OC)c(C(=O)NCc2ccc3c(c2)OCO3)cc1OC` the inhibition was 81% (active). `O=C1N[C@@H](c2ccccc2)COC(=O)[C@H](Cc2ccc(F)cc2)C/C=C\C[C@@H]1CC(=O)N(CCO)Cc1ccccc1` gave an inhibition of 2.21%. `CC(C)OC(=O)c1c(NC(=O)c2ccco2)sc2c1CCCC2` was tested, and the inhibition was -1.93%. With `CC(=O)c1c(C)[nH]c(C(=O)OCC(=O)NCCC(C)C)c1C` the inhibition was 66.4% (active). In the case of `CSc1ccccc1NC(=O)c1cnc2sc(C)cn2c1=O`, the inhibition is reported as -2.14%. `O=C(C1CCN(C2CCN(Cc3cccc4c3OCO4)CC2)CC1)N1CCOCC1` was tested, and the inhibition was 37.8% (active). With `CN(C)S(=O)(=O)c1cccc(NC(=S)NCc2ccc3c(c2)OCO3)c1` the inhibition was -4.92%. `COc1ccccc1-n1nnnc1SCC(=O)NC(=O)Cc1ccccc1` was tested, and the inhibition was 0.182%. For `COc1ccc(N=C2C=CC(=O)O2)cc1`, the inhibition was -18.5%. `COc1ccccc1N1CCN(S(=O)(=O)c2ccc(Cl)cc2)CC1` showed an inhibition of -4.05%. `CN(C(=O)c1cccc(NC(=O)Cc2ccc(NC(=O)C3CCN(C(=O)C4CCCCC4)CC3)cc2)c1)C1CCC1` was tested, and the inhibition was -2.99%. In the case of `CCC(=O)N1CCc2cc(Br)c(S(=O)(=O)NCCN3CCCCC3CC)cc21` (centres undefined), the inhibition is reported as -29.4%. `COc1cc(C(=O)NC2CCN(C)CC2)ccc1Nc1ncc2c(n1)N(C1CCC(O)CC1)CCC(=O)N2C` (centres undefined) gave an inhibition of -0.543%. For `CCCNC(=O)c1c(Cl)cnn1-c1ccc(C)cc1`, the inhibition was 4.34%. Work on `C=CCn1c(=O)c(C(=O)Nc2ncccc2O)c(O)c2ccccc21` yielded an inhibition of -2.5%. Work on `COc1ccccc1N(CC(=O)N1CCCCC1)S(=O)(=O)c1ccccc1` yielded an inhibition of -3.76%. `CC(=O)c1c(C)[nH]c(C(=O)OCC(=O)Nc2c(C)cccc2C)c1C` gave an inhibition of 4.23%. For `COc1cc(C(=O)OCC(=O)NC23CC4CC(CC(C4)C2)C3)cc(OC)c1OC`, the inhibition was -3.34%. Compound `Cc1ccccc1NC(=O)CCOc1ccccc1` has an inhibition of -3.86%. With `Cc1ccc(C(=O)NCC(c2cccs2)N(C)C)cc1S(=O)(=O)N1CCOCC1` (centres undefined) the inhibition was 47.1% (active). Compound `CCN(CC)CCCNC(=O)c1ccc2c(=O)n(Cc3ccc4c(c3)OCO4)c(=S)[nH]c2c1` has an inhibition of -3.92%.
